“And” between values parts separate entries of the source, which are not always exact repeats. Equal values may be shown once. Inconclusive results are not listed. A call without a number means that no potency is given here. The source made the active and inactive calls. Unless noted, the call rests on the fitted dose curve; in most records, active means well fitted curve in the direction sought with a large enough effect; inconclusive means small, poorly fitted or top-dose-only effect, or another doubt; inactive means no such curve, though single readings can be large; an effect the other way counts as inactive or inconclusive.
Experiments:
[1] = target: Thioredoxin reductase 1, cytoplasmic (Rattus norvegicus) (UniProt O89049); test: qHTS Assay for Substrates of Mammalian Selenoprotein Thioredoxin Reductase 1 (TrxR1) (AID 488772);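 further: NADPH fluorescence in the first read after selenite addition and not the 8 min delta; series mostly up to about 57 µM; a drop in NADPH fluorescence below the no-compound background marks a TrxR1 substrate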
Method in brief: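 Quantitative HTS in Tris-HCl buffer at pH 7.5 with EDTA and Tween-20, using rat TrxR1, 400 uM NADPH and 400 uM selenite (final). A fall in initial NADPH fluorescence relative to background marked substrate behaviour.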

[2] = target: Flap endonuclease 1 (Homo sapiens) (UniProt P39748); test: qHTS Validation Assay for the Inhibitors of Human Flap endonuclease 1 (FEN1) (AID 488816); further: potency means the concentration at half of the fitted maximal effect
Method in brief: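 Readings taken at 0 and 15 min after starting the reaction with 50 nM (final) substrate supplied the signal. Compounds had first sat with 10 nM FEN1 reagent for 15 min at room temperature. Values come from Hill-equation concentration-response fits.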

[3] = target: M-phase phosphoprotein 8 (Homo sapiens) (UniProt Q99549); test: qHTS Validation Assay for Inhibitors for MPP8 Chromodomain Interactions with Methylated Histone Tails (AID 488949); further: nearly all actives have a fitted effect of over 55% in size; further: potency means the concentration at half of the fitted maximal effect
Method in brief: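 AlphaScreen proximity signal from streptavidin donor and Ni-chelate acceptor beads (10 ug/mL each) reported binding of MPP8 to trimethyl-K9 H3(1-18) peptide, both at 50 nM. The complex formed 30 min before a 30 min compound exposure at room temperature, in PBS pH 7.4.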

[4] = target: Chromobox protein homolog 1 (Homo sapiens) (UniProt P83916); test: qHTS Validation Assay for Inhibitors of HP1-beta Chromodomain Interactions with Methylated Histone Tails (AID 488953); further: nearly all actives have a fitted effect of over 50% in size; further: potency means the concentration at half of the fitted maximal effect
Method in brief: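 Measured as loss of AlphaScreen luminescence from streptavidin donor and nickel acceptor beads (10 ug/mL final) bridging HP1-beta and biotin-H3(1-18)K9me3, each 50 nM. Compounds met the preassembled complex for 30 min at RT.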

[5] = target: Methanococcus maripaludis chaperonin (MmCpn) (UniProt Q6LX38); test: High-Throughput Screening for Modulators of Cytosolic Chaperonin Activity: MmCpn Primary Screen (AID 488978);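 further: 50 nM MmCpn enzyme hydrolysing 30 µM ATP at 37 °C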
Method in brief: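 ATPase activity of 50 nM MmCpn was assayed with 30 uM ATP, 10 minutes at 37C, after a 5 min compound preincubation at room temperature. ADP production was read as HTRF emission at 590 and 665 nm.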

[6] = target: D(1A) dopamine receptor (Homo sapiens) (UniProt P21728); test: HTS Assay for Allosteric Agonists of the Human D1 Dopamine Receptor: Primary Screen for Agonists (AID 488981)
Method in brief: (§1)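 Calcium flux in an inducible, force-coupled HEK293 Trex D1 line (overnight at 30 C): agonist mode is the 180 s kinetic read after compound; potentiator mode is the following 180 s read after dopamine at EC20.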

[7] = target: D(1A) dopamine receptor (Homo sapiens) (UniProt P21728); test: HTS Assay for Allosteric Agonists of the Human D1 Dopamine Receptor: Primary Screen for Potentiators (AID 488982)
Method in brief: as §1

[8] = target: D(1A) dopamine receptor (Homo sapiens) (UniProt P21728); test: HTS Assay for Allosteric Agonists of the Human D1 Dopamine Receptor: Primary Screen for Antagonists (AID 488983);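 further: calcium flux response to an EC80 dopamine challenge measured with no-wash dye; nearly all actives have a fitted effect of over 65% in size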
Method in brief: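 Screening of inducible HEK293 T-REx D1 cells: compound first, EC80 dopamine 180 s later, each phase read kinetically for calcium over 180 s.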

[9] = Validation screen for small molecules that induce genotoxicity in human embryonic kidney (HEK293T) cells expressing luciferase-tagged ELG1 (AID 493106)
Method in brief: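 Reporter-gene quantitative HTS in HEK293T cells carrying luciferase-tagged ELG1, whose level climbs under genotoxic stress. Compound exposure lasts 16 hr at 37 °C before luciferase detection.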

[10] = target: ATPase family AAA domain-containing protein 5 (Homo sapiens) (UniProt Q96QE3); test: Validation screen for small molecules that inhibit ELG1-dependent DNA repair in human embryonic kidney (HEK293T) cells expressing luciferase-tagged ELG1 (AID 493107); further: nearly all actives have a fitted effect of over 70% in size; further: potency means the concentration at half of the fitted maximal effect
Method in brief: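 Quantitative HTS in HEK293T cells carrying luciferase-tagged ELG1, stimulated with 5-fluorouridine alongside compound for 16 hr. Loss of luciferase signal marks inhibition of ELG1 response.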

[11] = qHTS for Inhibitors of Cell Surface uPA Generation: Validation Assay (AID 493164);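 further: RAW 264.7 macrophage cells exposed to compound for 18 h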
Method in brief: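 RAW 264.7, 4000 cells/well, o/n plating; cpd 7-pt 1:5 dilution 2.45 nM–38.3 uM final; 18 h, 37 C/5% CO2; ATP-Lite, 5 s luminescence exposure.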

[12] = target: Transient receptor potential cation channel subfamily V member 1 (Homo sapiens) (UniProt Q8NER1); test: HTS Assay for Compounds that Act as Enhancers of the Vanilloid Receptor 1 (AID 488979)
Method in brief: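 Calcium influx kinetics via Fluo-8 (480/520 nm) in TRPV1-expressing cells, 2000/well cultured overnight at 35.5C. Compound-alone read 3 min (agonist phase), followed by EC20 capsaicin challenge for 2 min (enhancer phase).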

[13] = target: Thyrotropin receptor (Homo sapiens) (UniProt P16473); test: qHTS Assay for Antagonists of the Thyroid Stimulating Hormone Receptor (AID 488980); further: series mostly up to about 58 µM
Method in brief: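 Inhibition of cAMP raised by EC80 TSH (4 nM final) was read by HTRF, with lysate cAMP competing against cAMP-d2 for cryptate antibody after 30 min at room temperature. The cells were transfected HEK293 held in phosphodiesterase inhibitor RO 20-1724 at 70 uM.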

[14] = target: Thyrotropin-releasing hormone receptor (Homo sapiens) (UniProt P34981); test: qHTS for Small Molecule Agonists and Allosteric Enhancers of Human TRH Receptor: Validation Screen for Agonists (AID 493127;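 active means calcium activation more than 3 SD above the typical response in the agonist read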;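 further: intracellular calcium rise by fluo-8 fluorescence before TRH EC20 addition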); conditions: TRH receptor agonist cell assay; at 2 µM; stronger effect = higher value
Method in brief: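 Gq-coupled calcium mobilization in TRHR cells after compound addition, monitored kinetically with fluo-8 dye on an FDSS reader.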

[15] = Nrf2 qHTS screen for inhibitors: Validation (AID 493153; active means well fitted inhibition curve with a large enough effect in the main read-out, with a control signal flat, not every such curve was filed as active); conditions: Potency: luciferase luminescence; viability change: measured here: cytotoxicity max response
Method in brief: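 Dose-response validation uses reporter A549 cells with firefly luciferase under an antioxidant response element. Compounds stay on cells 18-24 h at 37°C, and luminescence indicates Nrf2-driven transcription.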

[16] = target: Galactokinase (Homo sapiens) (UniProt P51570); test: qHTS Validation Assay for Inhibitors of Human Galactokinase (GALK) (AID 493189)
Method in brief: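 Inhibition was measured as remaining ATP, detected by luciferase luminescence after a 1 h room-temperature reaction. Final conditions: 5 nM GALK, 100 uM galactose, 35 uM ATP, pH 8.0 HEPES buffer.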

[17] = Validation screen for small molecules that induce DNA re-replication in SW480 colon adenocarcinoma cells (AID 504364)
Method in brief: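 Cells are treated 48 hr with test compound, stained 40 min with Hoechst at 37 C, and scanned for nuclear fluorescence; compounds inducing re-replication increase nuclei with elevated intensity.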

Chromobox protein homolog 1 (Homo sapiens), sequence (P83916 whole entry, looked up): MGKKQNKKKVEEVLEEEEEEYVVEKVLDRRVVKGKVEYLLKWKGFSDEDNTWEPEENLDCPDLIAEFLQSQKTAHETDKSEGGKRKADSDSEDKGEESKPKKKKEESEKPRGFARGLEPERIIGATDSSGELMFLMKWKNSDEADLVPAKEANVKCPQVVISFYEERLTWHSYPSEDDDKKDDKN
Thyrotropin receptor (Homo sapiens), sequence (P16473 whole entry, looked up): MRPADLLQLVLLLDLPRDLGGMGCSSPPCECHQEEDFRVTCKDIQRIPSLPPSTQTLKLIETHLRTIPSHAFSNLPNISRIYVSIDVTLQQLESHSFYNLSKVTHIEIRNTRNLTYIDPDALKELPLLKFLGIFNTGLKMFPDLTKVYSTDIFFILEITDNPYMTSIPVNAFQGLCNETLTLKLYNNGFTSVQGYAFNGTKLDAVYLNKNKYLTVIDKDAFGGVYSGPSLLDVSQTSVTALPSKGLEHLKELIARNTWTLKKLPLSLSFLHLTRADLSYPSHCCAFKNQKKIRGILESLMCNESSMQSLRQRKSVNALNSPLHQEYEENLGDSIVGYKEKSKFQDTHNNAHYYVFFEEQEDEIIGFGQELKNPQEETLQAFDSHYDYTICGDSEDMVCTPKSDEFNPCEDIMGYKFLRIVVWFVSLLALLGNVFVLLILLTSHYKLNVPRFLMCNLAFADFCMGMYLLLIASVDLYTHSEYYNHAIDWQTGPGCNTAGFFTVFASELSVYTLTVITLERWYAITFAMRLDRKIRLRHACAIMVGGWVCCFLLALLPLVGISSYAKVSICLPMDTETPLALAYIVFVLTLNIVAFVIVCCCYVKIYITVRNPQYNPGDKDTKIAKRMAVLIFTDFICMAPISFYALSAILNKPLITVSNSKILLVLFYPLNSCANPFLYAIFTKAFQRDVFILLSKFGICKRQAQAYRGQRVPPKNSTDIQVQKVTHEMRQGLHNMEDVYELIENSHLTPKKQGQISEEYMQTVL
Galactokinase (Homo sapiens), sequence (P51570 whole entry, looked up): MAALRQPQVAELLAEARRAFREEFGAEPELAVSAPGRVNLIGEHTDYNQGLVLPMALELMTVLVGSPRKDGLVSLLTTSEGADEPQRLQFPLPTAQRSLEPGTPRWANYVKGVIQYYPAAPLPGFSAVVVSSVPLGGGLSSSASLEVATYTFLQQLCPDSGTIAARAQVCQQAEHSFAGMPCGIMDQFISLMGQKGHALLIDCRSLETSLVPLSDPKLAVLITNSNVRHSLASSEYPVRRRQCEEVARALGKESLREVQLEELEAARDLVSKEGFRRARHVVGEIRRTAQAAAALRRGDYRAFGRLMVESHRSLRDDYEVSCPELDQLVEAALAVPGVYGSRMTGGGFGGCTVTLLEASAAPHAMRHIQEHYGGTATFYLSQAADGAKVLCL
Methanococcus maripaludis chaperonin (MmCpn), sequence (Q6LX38 1-543): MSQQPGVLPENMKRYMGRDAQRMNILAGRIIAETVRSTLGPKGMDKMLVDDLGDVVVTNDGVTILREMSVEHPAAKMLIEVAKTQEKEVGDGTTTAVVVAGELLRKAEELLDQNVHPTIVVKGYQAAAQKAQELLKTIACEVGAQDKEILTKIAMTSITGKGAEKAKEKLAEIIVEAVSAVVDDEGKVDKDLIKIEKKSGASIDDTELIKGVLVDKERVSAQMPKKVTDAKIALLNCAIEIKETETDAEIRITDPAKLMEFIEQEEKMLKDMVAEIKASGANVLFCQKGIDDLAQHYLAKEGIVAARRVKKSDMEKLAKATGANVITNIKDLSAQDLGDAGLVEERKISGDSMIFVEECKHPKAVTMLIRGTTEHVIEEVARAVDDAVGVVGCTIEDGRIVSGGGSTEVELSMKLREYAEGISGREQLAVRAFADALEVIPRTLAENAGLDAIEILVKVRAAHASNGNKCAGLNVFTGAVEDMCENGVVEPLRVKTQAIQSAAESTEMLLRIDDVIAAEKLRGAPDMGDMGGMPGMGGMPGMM
D(1A) dopamine receptor (Homo sapiens), sequence (P21728 whole entry, looked up): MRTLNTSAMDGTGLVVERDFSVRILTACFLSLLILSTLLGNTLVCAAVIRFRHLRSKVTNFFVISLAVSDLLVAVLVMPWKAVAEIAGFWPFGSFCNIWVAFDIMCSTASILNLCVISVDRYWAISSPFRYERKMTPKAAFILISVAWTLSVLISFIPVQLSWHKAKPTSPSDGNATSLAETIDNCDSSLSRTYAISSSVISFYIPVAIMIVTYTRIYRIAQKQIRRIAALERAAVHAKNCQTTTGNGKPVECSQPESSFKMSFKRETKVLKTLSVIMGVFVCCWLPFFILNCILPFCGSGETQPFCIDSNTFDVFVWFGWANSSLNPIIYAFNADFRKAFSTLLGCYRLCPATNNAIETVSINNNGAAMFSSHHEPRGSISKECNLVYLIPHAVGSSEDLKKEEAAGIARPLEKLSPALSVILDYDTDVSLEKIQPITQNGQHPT
Flap endonuclease 1 (Homo sapiens), sequence (P39748 whole entry, looked up): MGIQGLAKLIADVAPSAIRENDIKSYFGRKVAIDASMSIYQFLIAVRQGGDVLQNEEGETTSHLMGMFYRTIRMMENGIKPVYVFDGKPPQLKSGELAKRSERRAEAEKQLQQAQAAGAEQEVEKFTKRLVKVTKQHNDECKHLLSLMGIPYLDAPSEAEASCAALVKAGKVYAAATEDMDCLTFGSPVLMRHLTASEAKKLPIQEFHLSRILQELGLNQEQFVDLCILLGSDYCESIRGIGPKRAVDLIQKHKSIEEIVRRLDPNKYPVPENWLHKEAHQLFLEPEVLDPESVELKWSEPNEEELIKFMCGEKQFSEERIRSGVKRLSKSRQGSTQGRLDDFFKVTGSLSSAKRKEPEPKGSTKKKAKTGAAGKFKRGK
Thioredoxin reductase 1, cytoplasmic (Rattus norvegicus), sequence (O89049 whole entry, looked up): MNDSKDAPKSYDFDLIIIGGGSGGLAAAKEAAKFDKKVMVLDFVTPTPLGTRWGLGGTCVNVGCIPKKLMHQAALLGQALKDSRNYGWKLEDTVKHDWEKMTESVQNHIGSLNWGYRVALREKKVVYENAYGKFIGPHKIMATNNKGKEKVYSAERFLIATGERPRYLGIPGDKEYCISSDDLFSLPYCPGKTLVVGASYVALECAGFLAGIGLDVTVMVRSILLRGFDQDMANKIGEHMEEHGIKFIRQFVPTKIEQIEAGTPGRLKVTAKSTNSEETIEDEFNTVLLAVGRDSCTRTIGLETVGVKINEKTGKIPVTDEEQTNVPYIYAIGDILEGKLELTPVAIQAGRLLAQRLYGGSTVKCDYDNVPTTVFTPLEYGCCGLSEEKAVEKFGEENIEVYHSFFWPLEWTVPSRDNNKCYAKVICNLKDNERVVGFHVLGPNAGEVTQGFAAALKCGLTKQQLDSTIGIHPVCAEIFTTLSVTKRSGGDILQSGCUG
M-phase phosphoprotein 8 (Homo sapiens), sequence (Q99549 whole entry, looked up): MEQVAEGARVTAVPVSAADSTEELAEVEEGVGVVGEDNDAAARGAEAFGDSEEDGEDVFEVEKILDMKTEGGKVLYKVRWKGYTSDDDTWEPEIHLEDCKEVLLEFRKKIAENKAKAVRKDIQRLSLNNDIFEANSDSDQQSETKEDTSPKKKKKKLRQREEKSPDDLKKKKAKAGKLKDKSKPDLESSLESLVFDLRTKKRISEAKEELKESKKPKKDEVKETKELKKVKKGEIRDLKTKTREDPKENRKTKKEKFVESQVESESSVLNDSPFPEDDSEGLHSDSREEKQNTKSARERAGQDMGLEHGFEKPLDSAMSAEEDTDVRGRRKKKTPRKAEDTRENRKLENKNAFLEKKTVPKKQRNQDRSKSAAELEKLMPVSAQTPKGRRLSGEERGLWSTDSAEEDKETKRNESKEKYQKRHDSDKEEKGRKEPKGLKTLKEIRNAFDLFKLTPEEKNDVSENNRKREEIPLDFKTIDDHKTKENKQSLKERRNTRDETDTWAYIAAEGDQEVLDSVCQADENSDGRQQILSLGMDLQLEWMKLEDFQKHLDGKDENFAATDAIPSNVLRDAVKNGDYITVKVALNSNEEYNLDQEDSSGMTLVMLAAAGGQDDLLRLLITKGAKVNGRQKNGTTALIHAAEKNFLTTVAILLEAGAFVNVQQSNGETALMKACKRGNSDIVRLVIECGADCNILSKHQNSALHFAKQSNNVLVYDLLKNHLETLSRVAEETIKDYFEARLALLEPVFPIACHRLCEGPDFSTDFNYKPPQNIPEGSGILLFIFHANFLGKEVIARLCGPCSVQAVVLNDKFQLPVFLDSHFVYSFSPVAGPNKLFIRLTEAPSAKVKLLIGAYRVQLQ
Thyrotropin-releasing hormone receptor (Homo sapiens), sequence (P34981 whole entry, looked up): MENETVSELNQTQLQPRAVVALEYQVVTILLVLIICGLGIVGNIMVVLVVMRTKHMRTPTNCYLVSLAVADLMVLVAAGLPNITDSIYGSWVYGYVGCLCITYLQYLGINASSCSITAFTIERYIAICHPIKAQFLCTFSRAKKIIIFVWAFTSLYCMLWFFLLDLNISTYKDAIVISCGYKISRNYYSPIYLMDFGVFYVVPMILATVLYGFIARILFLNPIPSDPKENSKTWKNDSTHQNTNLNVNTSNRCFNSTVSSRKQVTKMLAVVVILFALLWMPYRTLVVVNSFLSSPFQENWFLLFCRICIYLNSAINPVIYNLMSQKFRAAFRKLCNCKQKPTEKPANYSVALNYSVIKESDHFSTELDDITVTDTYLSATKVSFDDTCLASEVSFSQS

N#C/C(=C\c1ccc(-c2cc(Cl)ccc2Cl)o1)C(=O)Nc1cccc2ncccc12
Potency [1]: inactive | Potency [2]: inactive | Potency [3]: inactive | Potency [4]: inactive | outcome [5]: inactive | Potency [6]: inactive | Potency [7]: inactive | Potency [8]: inactive | Potency [9]: inactive | Potency [10]: 16.4 µM (active) | outcome [11]: inactive

CCCN(CC1CC1)c1nc(C)nc(Nc2c(Cl)cc(Cl)cc2Cl)c1Cl
Potency [1]: inactive | Potency [2]: inactive | Potency [3]: inactive | Potency [4]: inactive | outcome [5]: inactive | outcome [12]: inactive | outcome [13]: inactive | Potency [6]: inactive | Potency [7]: inactive | Potency [9]: inactive | Potency [10]: inactive | activation [14]: -7.44% (inactive) | Potency [15]: inactive | viability change [15]: 7.51% | outcome [11]: inactive | Potency [16]: inactive | Potency [17]: inactive

Nc1nc(Cl)nc2c1ncn2[C@@H]1O[C@H](CO)[C@@H](O)[C@H]1O
Potency [1]: inactive | Potency [2]: inactive | Potency [3]: inactive | Potency [4]: inactive | outcome [5]: inactive | Potency [6]: inactive | Potency [7]: inactive | Potency [9]: inactive | Potency [10]: inactive | Potency [15]: inactive | viability change [15]: -2.02% | outcome [11]: inactive

Clc1ccc(N2CCN(Cc3c[nH]c4ncccc34)CC2)cc1
Potency [1]: inactive | Potency [2]: inactive | Potency [3]: inactive | outcome [5]: inactive | outcome [12]: inactive | outcome [13]: inactive | Potency [6]: inactive | Potency [7]: inactive | Potency [9]: inactive | Potency [10]: inactive | activation [14]: 2.19% (inactive) | Potency [15]: inactive | viability change [15]: -2.66% | outcome [11]: inactive | Potency [16]: inactive | Potency [17]: inactive

CC(COc1ccc(/C=C/c2ccccc2)cc1)[N+](C)(C)C (stereo unspecified)
Potency [1]: inactive | Potency [2]: inactive | Potency [3]: inactive | Potency [4]: inactive | outcome [5]: inactive | outcome [12]: inactive | outcome [13]: inactive | Potency [6]: inactive | Potency [7]: inactive | Potency [8]: inactive | Potency [9]: inactive | Potency [10]: inactive | activation [14]: 0.125% (inactive) | outcome [11]: inactive | Potency [16]: inactive | Potency [17]: inactive

N#C/C(=C\c1ccc(O)c(O)c1)C(=O)c1ccc(O)c(O)c1
Potency [1]: inactive | Potency [2]: 752 nM (active) | Potency [3]: 1.41 µM (active) and 2.99 µM (active) | Potency [4]: 501 nM (active) | outcome [12]: inactive | outcome [13]: inactive | Potency [6]: inactive | Potency [7]: inactive | Potency [9]: inactive | Potency [10]: inactive | activation [14]: -0.562% (inactive) | Potency [15]: inactive | viability change [15]: -19.7% | Potency [16]: inactive

— PubChem BioAssay (NCATS)
